Test results reported in PubChem BioAssay (NCI).
About 79,000 compounds went through this panel and 15% of them were active in at least one assay; those are over-represented in the sample as a whole. Values without a mark were called inactive. Calls of active or inactive are those of the source. Rule as the data show it: active = growth inhibition above about 70%; inactive = the rest.

Key:
[1] = NCI Yeast Anticancer Drug Screen. Data for the rad50 strain (AID 155);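 also: 0% = growth of vehicle-only cultures of the same strain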; conditions: S. cerevisiae rad50 strain growth inhibition, hits give high values
In short: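 Readout: growth inhibition relative to vehicle-treated cultures. Compound exposure was carried out in a genetically defined yeast strain deficient in DNA damage repair.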

[2] = NCI Yeast Anticancer Drug Screen. Data for the mec2-1 strain (AID 157); conditions: S. cerevisiae mec2-1 strain, hits give high values
In short: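 Using mec2-1 yeast: add compound, measure growth, express inhibition versus vehicle-treated cultures.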

[3] = NCI Yeast Anticancer Drug Screen. Data for the sgs1 mgt1 strain (AID 161);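 also: 0% = growth of cultures given vehicle only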; conditions: S. cerevisiae sgs1 mgt1 strain, hits give high values
In short: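 Yeast cells carrying a defined DNA-repair defect were exposed to test compounds. Growth inhibition was measured relative to vehicle-treated controls.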

[4] = NCI Yeast Anticancer Drug Screen. Data for the cln2 rad14 strain (AID 165);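 also: 0% = growth equal to vehicle treated cultures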; conditions: S. cerevisiae cln2 rad14 strain, hits give high values
In short: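 Yeast strain cln2 rad14, bearing defects in cell cycle control and DNA repair, serves as the test system; values reflect growth inhibition compared with vehicle.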

[5] = NCI Yeast Anticancer Drug Screen. Data for the bub3 strain (AID 167); conditions: S. cerevisiae bub3 mutant strain, hits give high values
In short: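 Readout: yeast growth inhibition, expressed relative to vehicle-only wells. The test organism is a mutant strain from a panel with lesions in DNA repair or checkpoint genes.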

[6] = NCI Yeast Anticancer Drug Screen. Data for the mlh1 rad18 strain (AID 175); conditions: S. cerevisiae mlh1 rad18 strain growth inhibition, hits give high values
In short: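 Steps: expose repair-defective yeast to compound; measure growth; express inhibition against vehicle-treated controls.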

[7] = at 5.0 µM (retest, dose inferred, filed as 0.5)
[8] = at 50.0 µM (retest, dose inferred, filed as 5.0)

Row | SMILES | growth inhibition [1, 7] | growth inhibition [1, 8] | growth inhibition ([1]; at 50.0 µM) | growth inhibition [2, 7] | growth inhibition [2, 8] | growth inhibition ([2]; at 50.0 µM) | growth inhibition [3, 7] | growth inhibition [3, 8] | growth inhibition ([3]; at 50.0 µM) | growth inhibition [4, 7] | growth inhibition [4, 8] | growth inhibition ([4]; at 50.0 µM) | growth inhibition [5, 7] | growth inhibition [5, 8] | growth inhibition ([5]; at 50.0 µM) | growth inhibition [6, 7] | growth inhibition [6, 8] | growth inhibition ([6]; at 50.0 µM)
1 | NC(=O)c1nnn(Cc2cc(Cl)c(C(=O)c3ccc(Cl)cc3)c(Cl)c2)c1N | 2% | 98% (active) | 57.2% | 3% | 99% (active) | 98.9% (active) | 2% | 99% (active) | 50.3% | 1% | 98% (active) | 98.6% (active) | 5% | 99% (active) | 98.8% (active) | 13% | 94% (active) | 98.8% (active)
2 | O=[N+]([O-])c1ccc(-c2nc3ccc(F)cc3[nH]2)o1 | 73% (active) | 99% (active) | 99.6% (active) | 90% (active) | 99% (active) | 99.8% (active) | 86% (active) | 100% (active) | 99.7% (active) | 34% | 98% (active) | 98.5% (active) | 70% (active) | 100% (active) | 99.7% (active) | 94% (active) | 99% (active) | 99.7% (active)
3 | CCCCCCCCCCCCCCCCCCOP(=O)([O-])OC1CC[N+](C)(C)CC1 | 93% (active) | 99% (active) | 90% (active) | 98% (active) | 99% (active) | 92.5% (active) | 98% (active) | 99% (active) | 91% (active) | 96% (active) | 99% (active) | 90.2% (active) | 97% (active) | 99% (active) | 89% (active) | 97% (active) | 99% (active) | 92.5% (active)
4 | O=C1c2ccc3ccccc3c2CN2C(=O)CCC12 (configuration not stated) | 4% | 83% (active) | 25.2% | -11% | 16% | -6.6% | -5% | 28% | 21.7% | 7% | 66% | -4.3% | -5% | 39% | 6.2% | 4% | 43% | 23.5%
5 | CN(C)/N=C(/CC(O)(C(F)(F)F)C(F)(F)F)c1ccc([N+](=O)[O-])cc1 | 25% | 20% | -4.65% | 19% | 11% | -8.95% | 19% | 22% | 35.6% | 12% | 12% | -18.6% | 15% | 7% | -12.9% | 25% | 21% | -16.4%
6 | O=S(=O)(O)c1cc2ccccc2c(O)c1N=Nc1ccccc1 | 1% | 97% (active) | -33.1% | -1% | 98% (active) | -16% | 1% | 98% (active) | -3.25% | -16% | 97% (active) | 31.1% | -1% | 98% (active) | -0.1% | 2% | 98% (active) | 7.6%
7 | O=C(/C=C/C(=O)c1ccc(O)cc1)c1ccccc1 | -1% | 89% (active) | 12.4% | -1% | 85% (active) | 26.6% | -3% | 82% (active) | 30.8% | 3% | 90% (active) | 24.6% | -6% | 87% (active) | 38.6% | -1% | 94% (active) | 24.7%
8 | C[N+]12CC3C4CC(C3C1)C2C4 (configuration not stated) | -19% | -27% | 4.05% | -15% | -13% | -2.9% | -3% | 4% | 12.6% | 29% | 13% | 1.3% | -6% | -12% | 13.6% | -23% | -15% | 7.95%
9 | CC1=NC2=NC(CCCC(=O)OCc3ccc(Cl)c(Cl)c3)=NC3=CC=CC(=N1)N32 | 9% | 54% | 61.1% | 17% | 52% | 31.1% | 5% | 60% | 67.7% | 6% | 46% | 41% | 1% | 38% | 7.65% | 5% | 58% | 63.1%
